Laboratory results as given in PubChem BioAssay (Tox21).
Results filed as inconclusive are left out. Entries that show only a call come without a potency. The source made the active and inactive calls. Calls follow the shape of the full dose curve.

Test: p53 small molecule agonists, cell-based qHTS assay with rat liver microsomes: qHTS cell viability counter screen (AID 1963580)
Conditions: p53RE-bla HCT-116 + rat microsomes, ATP viability, 16 h; series mostly up to 66 µM
Method in brief: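 p53RE-bla HCT-116 cells were exposed 16 h at 37 C to compounds with rat liver microsomes (0.5 mg/mL) and NADPH (0.5 mg/mL). Viability was measured in the same wells as ATP content by CellTiter-Glo luminescence.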
Also: nearly all actives have a fitted effect of over 45% in size.

Structure (SMILES)	Potency	activity change, negative = cytotoxicity
CC(C)=CC(C)(C)C	inactive	–
CCCC/C=C/CCCCO	inactive	–
C[C@H](CS)C(=O)N1CCC[C@H]1C(=O)O	inactive	–
C/C=C1\[C@H]2C=C(C)C[C@]1(N)c1ccc(=O)[nH]c1C2	inactive	–
C[C@@H]1C[C@H]2O[C@@]3(O[C@@H]2C(C)(C)O)[C@H](O)[C@@]2(C)[C@@H]4CC[C@H]5C(C)(C)[C@@H](O[C@@H]6OC[C@@H](O)[C@H](O)[C@H]6O)CC[C@@]56C[C@@]46CC[C@]2(C)[C@@H]13	inactive	–
CCCCCC(C)OC(=O)COc1ccc(Cl)c2cccnc12 (stereo unspecified)	inactive	–
Cc1ccccc1N=Nc1ccc(N=Nc2c(O)ccc3ccccc23)c(C)c1	inactive	–
Brc1c(NC2=NCCN2)ccc2nccnc12	inactive	–
CC1CN(c2ccccc2)NC1=O (stereo unspecified)	inactive	–
O=C(NCC(O)CO)c1c(I)c(C(=O)NCC(O)CO)c(I)c(N(CCO)C(=O)CO)c1I (stereo unspecified)	inactive	–
O=[N+]([O-])c1ccc2ncccc2c1	inactive	–
Oc1ccc(C2(c3ccc(O)c(C4CCCCC4)c3)CCCCC2)cc1C1CCCCC1	inactive	–
Cc1cc(-c2ccc(N=Nc3cc(S(=O)(=O)O)c4ccccc4c3N)c(C)c2)ccc1N=Nc1cc(S(=O)(=O)O)c2ccccc2c1N	inactive	–
CCN(CC)CC	inactive	–
CO	inactive	–
O=C(c1ccccc1)c1ccc(O)cc1O	inactive	–
COC(=O)/C=C/C(C)=C\C=C\C(C)=C\C=C\C=C(C)\C=C\C=C(C)\C=C\C(=O)O	inactive	–
C[C@H]1[C@H](NC(=O)/C(=N/OC(C)(C)C(=O)O)c2csc(N)n2)C(=O)N1S(=O)(=O)O (stereo in doubt)	inactive	–
Oc1ccc2ccccc2c1	inactive	–
CCOC(=O)c1ccc(C2CCC(NC[C@H](O)COc3ccc(O)c(NS(C)(=O)=O)c3)CC2)cc1 (stereo partly specified)	inactive	–

Structure (SMILES)	Potency	activity change, negative = cytotoxicity
CCOC(=O)[C@@H](C)Oc1ccc(Oc2nc3ccc(Cl)cc3o2)cc1	inactive	–
COC(C(=O)O)c1ccccc1 (stereo unspecified)	inactive	–
CS(=O)(=O)Nc1ccc([N+](=O)[O-])cc1Oc1ccccc1	inactive	–
CN(C)CC/C=C1\c2ccccc2COc2ccccc21	inactive	–
O=C(O)Cc1cc(I)c(Oc2ccc(O)c(I)c2)c(I)c1	inactive	–
Cn1c(N)nc2nc[nH]c2c1=O	inactive	–
Cc1c(Nc2ncccc2C(=O)O)cccc1C(F)(F)F	inactive	–
O=C(CS(=O)Cc1ccco1)NC/C=C\COc1cc(CN2CCCCC2)ccn1 (stereo unspecified)	inactive	–
O=P(c1ccccc1)(c1ccccc1)c1ccccc1	inactive	–
Oc1ccc(N=Nc2ccccc2)cc1	inactive	–
O=S(c1cc(Cl)cc(Cl)c1O)c1cc(Cl)cc(Cl)c1O	inactive	–
CN(CCCN1c2ccccc2CCc2ccccc21)CC(=O)c1ccc(Cl)cc1	inactive	–
CC(C(=O)O)c1ccc2c(c1)[nH]c1ccc(Cl)cc12 (stereo unspecified)	inactive	–
c1ccc2sc(SSc3nc4ccccc4s3)nc2c1	–	0.0229% [at 13.5 µM] (inactive)
C=C/C=C/C=C/CCCCC	–	-6.94% [at 13.5 µM] (inactive)
CCCCCCOC(=O)c1ccccc1	inactive	–
O=C1CCc2ccc(OCCCCN3CCN(c4cccc(Cl)c4Cl)CC3)cc2N1	inactive	–
O=C(O)CCCCCCCCCCCBr	inactive	–
CC(=O)OCC=C(C)C	inactive	–
NC1=NCC2c3ccccc3Cc3ccccc3N12 (stereo unspecified)	inactive	–

Test: p53 small molecule agonists, cell-based qHTS assay: qHTS cell viability counter screen (AID 1963581)
Conditions: p53RE-bla HCT-116 viability, ATP luminescence, 16 h; series mostly up to 66 µM
Method in brief: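 Cells: HCT-116 with p53 response element-driven beta-lactamase. Treatment: 16 h, 37 C, compounds in DMSO. Read: CellTiter-Glo luminescence after 30 min RT.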

Structure (SMILES)	Potency	activity change, negative = cytotoxicity
CC(C)=CC(C)(C)C	inactive	–
C[C@H](CS)C(=O)N1CCC[C@H]1C(=O)O	inactive	–
C/C=C1\[C@H]2C=C(C)C[C@]1(N)c1ccc(=O)[nH]c1C2	inactive	–
C[C@@H]1C[C@H]2O[C@@]3(O[C@@H]2C(C)(C)O)[C@H](O)[C@@]2(C)[C@@H]4CC[C@H]5C(C)(C)[C@@H](O[C@@H]6OC[C@@H](O)[C@H](O)[C@H]6O)CC[C@@]56C[C@@]46CC[C@]2(C)[C@@H]13	inactive	–
Cc1ccccc1N=Nc1ccc(N=Nc2c(O)ccc3ccccc23)c(C)c1	inactive	–
Brc1c(NC2=NCCN2)ccc2nccnc12	inactive	–
O=[N+]([O-])c1ccc2ncccc2c1	inactive	–
CCN(CC)CC	inactive	–
CO	inactive	–
O=C(c1ccccc1)c1ccc(O)cc1O	inactive	–
COC(=O)/C=C/C(C)=C\C=C\C(C)=C\C=C\C=C(C)\C=C\C=C(C)\C=C\C(=O)O	inactive	–
C[C@H]1[C@H](NC(=O)/C(=N/OC(C)(C)C(=O)O)c2csc(N)n2)C(=O)N1S(=O)(=O)O (stereo in doubt)	inactive	–
CCOC(=O)c1ccc(C2CCC(NC[C@H](O)COc3ccc(O)c(NS(C)(=O)=O)c3)CC2)cc1 (stereo partly specified)	inactive	–
CCOC(=O)[C@@H](C)Oc1ccc(Oc2nc3ccc(Cl)cc3o2)cc1	inactive	–
COC(C(=O)O)c1ccccc1 (stereo unspecified)	inactive	–
CS(=O)(=O)Nc1ccc([N+](=O)[O-])cc1Oc1ccccc1	inactive	–
CN(C)CC/C=C1\c2ccccc2COc2ccccc21	inactive	–
O=P(c1ccccc1)(c1ccccc1)c1ccccc1	inactive	–
CC(C(=O)O)c1ccc2c(c1)[nH]c1ccc(Cl)cc12 (stereo unspecified)	inactive	–
c1ccc2sc(SSc3nc4ccccc4s3)nc2c1	–	-1.21% [at 13.5 µM] (inactive)
O=C(O)CCCCCCCCCCCBr	inactive	–
